Assay [1] is described as follows: Quantitative High-Throughput drug screen in 47 multiple myeloma cell lines against the NCATS MIPE library collection: JJN3_DSMZ cell viability assay (AID 1918966; further: nearly all actives have a fitted effect of over 50% in size). The method in brief:
(§1)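 CellTiter-Glo luminescence (ATP) after 48 h compound exposure, 37C/5% CO2; 500 cells/well; MIPE 4.0 approved/investigational drugs pinned in; DMSO = 100%, media only = 0% viability.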

A short description of assay [2]: Quantitative High-Throughput drug screen in 47 multiple myeloma cell lines against the NCATS MIPE library collection: H1112_PLB cell viability assay (AID 1918967; further: nearly all actives have a fitted effect of over 30% in size). Summed up: as §1
Assay [3] can be described thus: Quantitative High-Throughput drug screen in 47 multiple myeloma cell lines against the NCATS MIPE library collection: Karpas25_ECACC cell viability assay (AID 1918968; further: nearly all actives have a fitted effect of over 35% in size). Summed up: as §1
The nature of assay [4]: Quantitative High-Throughput drug screen in 47 multiple myeloma cell lines against the NCATS MIPE library collection: KMS27_JCRB cell viability assay (AID 1918970). Further: nearly all actives have a fitted effect of over 30% in size. Summed up: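 ATP-based viability (CellTiter-Glo luminescence) is measured in cells treated 48 h with approved and investigational drugs at 37 °C. Controls are DMSO-only wells for full viability and media-only wells for none.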

The nature of assay [5]: Quantitative High-Throughput drug screen in 47 multiple myeloma cell lines against the NCATS MIPE library collection: KMS26_JCRB cell viability assay (AID 1918975). Further: nearly all actives have a fitted effect of over 45% in size. Summed up:
as §1

Assay [6] in a line: Quantitative High-Throughput drug screen in 47 multiple myeloma cell lines against the NCATS MIPE library collection: NCIH929_DSMZ cell viability assay (AID 1918978). Further: nearly all actives have a fitted effect of over 35% in size. The method in brief: (§2)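 MIPE 4.0 approved/investigational drugs; 500 cells/well; 48 h 37 °C humidified 5% CO2; CTG luminescence readout; DMSO = 100%, media = 0% viability.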
Assay [7] in a line: Quantitative High-Throughput drug screen in 47 multiple myeloma cell lines against the NCATS MIPE library collection: OCIMY1_PLB cell viability assay (AID 1918979). Further: nearly all actives have a fitted effect of over 35% in size. The method in brief:
as §2

A short description of assay [8]: Quantitative High-Throughput drug screen in 47 multiple myeloma cell lines against the NCATS MIPE library collection: MM1R_ATCC cell viability assay (AID 1918981). Further: nearly all actives have a fitted effect of over 35% in size. Summed up: as §2
Assay [9] is described as follows: Quantitative High-Throughput drug screen in 47 multiple myeloma cell lines against the NCATS MIPE library collection: LP1_DSMZ cell viability assay (AID 1918982). Further: nearly all actives have a fitted effect of over 35% in size. Summed up:
as §2

A short description of assay [10]: Quantitative High-Throughput drug screen in 47 multiple myeloma cell lines against the NCATS MIPE library collection: KMS28PE_JCRB cell viability assay (AID 1918983). Further: nearly all actives have a fitted effect of over 35% in size. The method in brief: as §2
A short description of assay [11]: Quantitative High-Throughput drug screen in 47 multiple myeloma cell lines against the NCATS MIPE library collection: L363_DSMZ cell viability assay (AID 1918984). Further: nearly all actives have a fitted effect of over 40% in size. The method in brief:
as §2

Assay [12] in a line: Quantitative High-Throughput drug screen in 47 multiple myeloma cell lines against the NCATS MIPE library collection: KMS34_JCRB cell viability assay (AID 1918985). Further: nearly all actives have a fitted effect of over 40% in size. The method in brief:
as §2

A short description of assay [13]: Quantitative High-Throughput drug screen in 47 multiple myeloma cell lines against the NCATS MIPE library collection: OCIMY7_PLB cell viability assay (AID 1918987). Further: nearly all actives have a fitted effect of over 65% in size. Summed up: as §2
Assay [14] is described as follows: Quantitative High-Throughput drug screen in 47 multiple myeloma cell lines against the NCATS MIPE library collection: KMS12BM_JCRB cell viability assay (AID 1918971). Further: nearly all actives have a fitted effect of over 35% in size. Summed up:
as §1

Assay [15] can be described thus: Quantitative High-Throughput drug screen in 47 multiple myeloma cell lines against the NCATS MIPE library collection: KMS20_JCRB cell viability assay (AID 1918973). Further: nearly all actives have a fitted effect of over 45% in size. The method in brief:
as §1

Assay [16] can be described thus: Quantitative High-Throughput drug screen in 47 multiple myeloma cell lines against the NCATS MIPE library collection: MMM1_PLB cell viability assay (AID 1918976). Further: nearly all actives have a fitted effect of over 35% in size. The method in brief:
as §2

A short description of assay [17]: Quantitative High-Throughput drug screen in 47 multiple myeloma cell lines against the NCATS MIPE library collection: MM1S_ATCC cell viability assay (AID 1918980). Further: nearly all actives have a fitted effect of over 45% in size. Summed up: as §2
Assay [18] is described as follows: Quantitative High-Throughput drug screen in 47 multiple myeloma cell lines against the NCATS MIPE library collection: KMS12PE_JCRB cell viability assay (AID 1918972). Further: nearly all actives have a fitted effect of over 30% in size. Summed up:
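Approved and investigational drugs from MIPE 4.0 were added by pin tool to 500 cells per well. After 48 hours at 37C, ATP-based CellTiter-Glo luminescence indicated remaining viability.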

Assay [19] can be described thus: Quantitative High-Throughput drug screen in 47 multiple myeloma cell lines against the NCATS MIPE library collection: KMS21BM_JCRB cell viability assay (AID 1918974). As to conditions: ATP luminescence, 48 h; viability: at 45.8 µM (top of the series). The method in brief:
as §1

Results filed as inconclusive are left out. Active and inactive are the calls of the source. The call rests on the fitted dose curve; in most records, active means well fitted curve in the direction sought with a large enough effect; inconclusive means small, poorly fitted or top-dose-only effect, or another doubt; inactive means no such curve, though single readings can be large; an effect the other way counts as inactive or inconclusive.
Potency means the concentration at half of the fitted maximal effect.

In the case of `C1=C2CCCN[C@H]2[C@@H]2C[C@H]1[C@@H]1CCCCN1C2`, the Potency result in assay [1], in assay [2], in assay [3], in [4], in [5] and in assay [6] was “inactive” each time. Besides, the Potency result in assay [7], in [8], in [9], in [10], in [11] and in [12] was “inactive” throughout. The Potency entry in [13] was “inactive”.
Take `CC[C@H]1C=CC=CC[C@@H](C)[C@H](O)[C@@](C)(O)C(=O)[C@@H](C)[C@H](O)[C@@H](C)C(=O)[C@@H](C)[C@H](O)[C@@H](C)C=CC(=O)O[C@@H]2[C@@H](C)[C@H](CC1)O[C@]1(CC[C@H](C)[C@H](C[C@@H](C)O)O1)[C@H]2C`: the Potency in assay [1] was 18.7 µM (active); in assay [2] it was 0.0053 µM (active); in assay [3], 0.001 µM (active); in assay [5] it was 10.5 µM (active); in assay [6], 0.0296 µM (active); in [10], 20.9 µM (active). For the same compound, the Potency in assay [11] and in assay [13] was 0.001 µM (active) throughout.
In the case of `CC(C)(C)c1cc(C=C(C#N)C#N)cc(Br)c1O`, the Potency in assay [1] is 23.5 µM (active); in assay [2], 16.6 µM (active); in assay [3], 3.72 µM (active); in assay [14] it was 16.6 µM (active); in assay [15], 13.2 µM (active); in assay [6], 16.6 µM (active). Further, the Potency is 23.5 µM (active) in assay [9], 23.5 µM (active) in assay [10] and 4.69 µM (active) in [13].
As to `C[C@@]12OC(=O)[C@]1([C@@H](O)[C@@H]1C=CCCC1)NC(=O)[C@H]2CCCl`, the Potency in assay [2] was 0.0235 µM (active); in assay [3] it was 0.001 µM (active); in assay [4], 0.0187 µM (active); in assay [14], 0.0235 µM (active); in assay [15], 0.0296 µM (active); in assay [5], 0.0105 µM (active). Also, the Potency was 0.132 µM (active) in assay [16]; 0.001 µM (active) in assay [6]; 0.0053 µM (active) in assay [17]; 0.0037 µM (active) in [8]; 0.0166 µM (active) in assay [9]; 0.0083 µM (active) in [10]. Also, the Potency in assay [12] was 0.0105 µM (active); in [13], 0.001 µM (active).
Turning to `C[C@](O)(COc1ccc(C#N)cc1)C(=O)Nc1ccc(C#N)c(C(F)(F)F)c1`, the Potency result in assay [1], in [7], in assay [9] and in assay [12] was “inactive” each time. For the same compound, the figures for the Potency in [3] and in [13] were 18.7 µM (active) and 26.4 µM (active), respectively.
Regarding `COc1ccc2c(c[n+](C)c3c4cc5c(cc4ccc23)OCO5)c1OC`, the Potency is 2.64 µM (active) in assay [1]; 7.43 µM (active) in assay [2]; 7.43 µM (active) in assay [3]; 6.62 µM (active) in [4]; 3.72 µM (active) in assay [14]; 4.69 µM (active) in assay [18]. Besides, the Potency in assay [5] is 3.72 µM (active); in assay [6], 7.43 µM (active); in assay [7], 7.43 µM (active); in assay [17], 4.69 µM (active); in assay [8], 2.35 µM (active); in assay [9], 14.8 µM (active). In addition, the Potency in [10] was 4.69 µM (active); in [11] it was 4.18 µM (active); in assay [12] it was 4.18 µM (active); in assay [13], 2.96 µM (active).
With `COCC1(CO)C(=O)C2CCN1CC2` (configuration not stated), the Potency in assay [1] is 0.59 µM (active); in [2] it was 20.9 µM (active); in [3], 3.72 µM (active); in assay [4] it was 4.18 µM (active); in assay [14] it was 7.43 µM (active); in [18], 9.35 µM (active). The Potency in [15] is 0.296 µM (active); in [19] it was 4.18 µM (active); in [5], 0.662 µM (active); in assay [6] it was 0.833 µM (active); in [9], 2.64 µM (active); in assay [10], 18.7 µM (active). Besides, the Potency in assay [11] was 3.32 µM (active); in assay [12], 0.59 µM (active); in assay [13] it was 0.469 µM (active).
Consider `c1ccc2c(CN3CCNCC3)cccc2c1`, for which the Potency result in [2], in assay [3], in [4], in assay [14], in assay [18] and in assay [5] was “inactive” each time. The Potency result in [6], in assay [17], in assay [8], in [9], in assay [10] and in assay [12] was “inactive” each time.
For the compound `CC(C)(O)C=CC(=O)[C@](C)(O)[C@H]1[C@H](O)C[C@]2(C)[C@@H]3CC=C4[C@@H](C=C(O)C(=O)C4(C)C)[C@]3(C)C(=O)C[C@@]12C`, the Potency in [2] was 2.09 µM (active); in [3], 0.0296 µM (active); in assay [4] it was 0.0209 µM (active); in assay [14], 1.18 µM (active); in [18], 0.0418 µM (active); in assay [15], 0.0187 µM (active). Besides, the Potency is 0.0148 µM (active) in [19]; 0.0372 µM (active) in assay [5]; 0.0469 µM (active) in assay [6]; 0.0418 µM (active) in [17]; 0.418 µM (active) in assay [9]; 1.66 µM (active) in [10]. The Potency in assay [11] was 0.0209 µM (active); in assay [12], 0.0332 µM (active); in [13] it was 0.0235 µM (active).
For the compound `CC[C@@]1(O)C(=O)OCc2c1cc1n(c2=O)Cc2cc3ccccc3nc2-1`, the Potency in [1] was 0.743 µM (active); in assay [2], 0.059 µM (active); in [3], 0.0833 µM (active); in [4], 0.0166 µM (active); in assay [14], 0.166 µM (active); in assay [15] it was 0.209 µM (active). Besides, the Potency is 2.35 µM (active) in assay [5]; 0.105 µM (active) in assay [6]; 0.59 µM (active) in [9]; 0.166 µM (active) in assay [10]; 0.296 µM (active) in [11]; 0.209 µM (active) in assay [12]. In assay [13], the Potency was 0.001 µM (active).
Consider `O=c1[nH]c2ccc(Cl)cc2c(N[C@@H]2CN3CCC2CC3)c1-c1nc2ccccc2[nH]1`, for which the Potency in assay [2] was 0.418 µM (active); in [3], 0.235 µM (active); in [4], 0.187 µM (active); in assay [14], 1.66 µM (active); in assay [15], 0.166 µM (active); in [19], 0.0264 µM (active). Moreover, the Potency in assay [5] is 2.64 µM (active); in [16] it was 6.62 µM (active); in [6], 0.148 µM (active); in [7] it was 4.69 µM (active); in [17] it was 0.0743 µM (active); in assay [8], 0.0833 µM (active). Also, the Potency in assay [9] was 3.32 µM (active); in [10], 2.35 µM (active); in assay [12], 0.0743 µM (active); in assay [13] it was 0.059 µM (active).
Turning to `C[C@@H]1CC[C@@]2(OC1)O[C@H]1C[C@H]3[C@@H]4CC=C5C[C@@H](O[C@@H]6O[C@H](CO)[C@@H](O[C@@H]7O[C@@H](C)[C@H](O)[C@@H](O)[C@@H]7O)[C@H](O)[C@@H]6O[C@@H]6O[C@@H](C)[C@H](O)[C@@H](O)[C@@H]6O)CC[C@]5(C)[C@@H]4CC[C@]3(C)[C@@H]1[C@H]2C`, the Potency in assay [2] was 4.69 µM (active); in assay [3], 3.32 µM (active); in assay [4], 0.935 µM (active); in assay [14] it was 2.64 µM (active); in assay [18], 1.32 µM (active); in assay [15], 4.18 µM (active). In addition, the Potency in assay [19] was 1.48 µM (active); in assay [5], 2.35 µM (active); in assay [16] it was 2.35 µM (active); in assay [6], 4.18 µM (active); in assay [9] it was 2.96 µM (active); in assay [10], 2.96 µM (active). Further, the Potency in assay [11] is 1.87 µM (active); in assay [12] it was 1.87 µM (active); in [13], 3.32 µM (active).
